According to PubChem BioAssay (NCATS):
Results filed as inconclusive are left out. Activity calls are given as the source filed them. Unless noted, calls follow the shape of the dose curve; as a rule, active = well fitted curve in either direction with a large enough effect (not every such curve was filed as active); inconclusive = small, poorly fitted or top-dose-only effect, or another doubt; inactive = flat fitted curve, though single readings scatter.

What was measured:
[1] = target: Lysosomal acid glucosylceramidase (Homo sapiens) (UniProt P04062); assay: Glucocerebrosidase-p2 (AID 348; in the data active = potency below about 10 µM; also: potency is read from the fitted curve at half-maximal effect); conditions: purified GBA, blue fluorogenic substrate, 40 min
Sequence of Lysosomal acid glucosylceramidase (Homo sapiens) (P04062 whole entry, looked up): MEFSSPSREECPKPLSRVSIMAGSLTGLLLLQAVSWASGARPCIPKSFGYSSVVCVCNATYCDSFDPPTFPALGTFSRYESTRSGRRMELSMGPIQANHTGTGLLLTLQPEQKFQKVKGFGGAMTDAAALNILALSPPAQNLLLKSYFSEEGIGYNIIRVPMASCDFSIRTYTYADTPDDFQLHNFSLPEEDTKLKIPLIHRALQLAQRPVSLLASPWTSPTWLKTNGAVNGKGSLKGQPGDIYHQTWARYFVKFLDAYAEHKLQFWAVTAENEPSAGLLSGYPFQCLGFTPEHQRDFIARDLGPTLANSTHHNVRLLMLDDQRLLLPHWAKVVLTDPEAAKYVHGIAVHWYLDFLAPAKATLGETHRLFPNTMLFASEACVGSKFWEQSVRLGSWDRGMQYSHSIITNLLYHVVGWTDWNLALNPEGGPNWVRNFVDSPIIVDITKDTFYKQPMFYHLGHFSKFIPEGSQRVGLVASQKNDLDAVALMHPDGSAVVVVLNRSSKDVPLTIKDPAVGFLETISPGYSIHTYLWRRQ
How it was run: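 Compounds titrated from 0.6 nM upwards against 0.2 nM enzyme in pH 5.9 citric acid/KH2PO4, taurocholate, tween-20; blue fluorogenic substrate 80 uM, 40 min room temperature, stopped and read Ex 365/Em 440 for AC50.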

[2] = target: Cytochrome P450 1A2 (Homo sapiens) (UniProt P05177); assay: p450-cyp1a2 (AID 410; calls by dose curve; also: potency is read from the fitted curve at half-maximal effect); conditions: recombinant CYP1A2, luciferin-ME demethylation, luminescence; series mostly up to 11.4 µM
Sequence of Cytochrome P450 1A2 (Homo sapiens) (P05177 whole entry, looked up): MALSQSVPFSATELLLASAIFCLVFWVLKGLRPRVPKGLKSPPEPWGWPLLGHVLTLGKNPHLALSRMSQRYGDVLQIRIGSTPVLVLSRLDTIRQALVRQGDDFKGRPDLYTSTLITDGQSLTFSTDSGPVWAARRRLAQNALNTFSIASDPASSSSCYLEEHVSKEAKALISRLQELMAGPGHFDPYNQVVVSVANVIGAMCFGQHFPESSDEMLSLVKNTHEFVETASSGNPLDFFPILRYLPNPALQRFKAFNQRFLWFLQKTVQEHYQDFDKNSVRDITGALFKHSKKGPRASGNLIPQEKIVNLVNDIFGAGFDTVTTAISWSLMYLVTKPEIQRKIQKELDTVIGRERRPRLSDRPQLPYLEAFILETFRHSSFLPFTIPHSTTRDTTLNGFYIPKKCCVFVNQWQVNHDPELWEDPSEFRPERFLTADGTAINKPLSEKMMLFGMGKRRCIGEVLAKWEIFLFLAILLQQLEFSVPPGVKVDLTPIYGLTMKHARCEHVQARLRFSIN
How it was run: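 Inhibition was calculated relative to 57 uM furafylline (full inhibition). The reaction used human CYP1A2 at 20nM with Luciferin-ME at its Km, 100uM, driven by an NADPH-regenerating system for 60 min at room temperature.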

[3] = target: Glucocorticoid receptor (Homo sapiens) (UniProt P04150); assay: GR-GFP Redistribution (AID 450;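 active = compounds whose dose series gives a full or clear partial fitted curve of increased nuclear translocation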; also: potency is read from the fitted curve at half-maximal effect); conditions: U2OS GR-GFP nuclear translocation, laser cytometry, 2 h
Sequence of Glucocorticoid receptor (Homo sapiens) (P04150 whole entry, looked up, the tested form may be a part): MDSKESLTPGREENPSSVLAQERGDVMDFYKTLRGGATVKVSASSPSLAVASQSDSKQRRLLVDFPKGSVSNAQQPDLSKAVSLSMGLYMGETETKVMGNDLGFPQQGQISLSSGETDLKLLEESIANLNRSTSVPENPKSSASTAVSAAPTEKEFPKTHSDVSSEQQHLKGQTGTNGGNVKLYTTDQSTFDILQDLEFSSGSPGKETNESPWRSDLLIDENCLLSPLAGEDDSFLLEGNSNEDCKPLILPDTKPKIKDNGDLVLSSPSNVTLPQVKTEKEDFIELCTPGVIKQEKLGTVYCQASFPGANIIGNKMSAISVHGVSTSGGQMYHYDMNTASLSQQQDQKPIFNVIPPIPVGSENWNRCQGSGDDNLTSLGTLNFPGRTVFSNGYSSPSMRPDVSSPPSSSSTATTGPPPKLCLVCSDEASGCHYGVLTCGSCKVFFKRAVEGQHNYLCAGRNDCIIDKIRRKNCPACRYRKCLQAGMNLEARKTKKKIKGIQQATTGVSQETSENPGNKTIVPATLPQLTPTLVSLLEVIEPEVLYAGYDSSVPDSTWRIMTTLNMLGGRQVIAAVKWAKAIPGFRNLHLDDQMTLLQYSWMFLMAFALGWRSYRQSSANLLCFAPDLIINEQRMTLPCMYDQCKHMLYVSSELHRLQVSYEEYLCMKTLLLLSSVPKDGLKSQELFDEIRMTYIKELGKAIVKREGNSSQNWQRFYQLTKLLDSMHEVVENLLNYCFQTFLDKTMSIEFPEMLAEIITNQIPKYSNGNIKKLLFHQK

[4] = target: Glucocorticoid receptor (Homo sapiens) (UniProt P04150); assay: GR-EFC Redistribution (AID 451; calls by dose curve; also: potency is read from the fitted curve at half-maximal effect); conditions: CHO-K1 GR-EFC translocation, beta-gal luminescence, 2 h
How it was run: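 CHO-K1 cells stably expressing nuclear-localized β-gal enzyme acceptor and GR fused C-terminally to the enzyme donor fragment; ligand-driven nuclear translocation restores β-gal by complementation. Compounds titrated up to 46 uM final, 2 h at 37 °C; luminescence read.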

[5] = target: Mitogen-activated protein kinase 10 (Mus musculus) (UniProt Q61831); assay: JNK3 AlphaScreen Assay (AID 530); conditions: JNK3 lysate, c-Jun phosphorylation; series mostly up to 11.4 µM;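 also: kinase came from lysate of stimulated human HepG2 cells; signal reports phosphorylation of biotinylated GST-cJun 1-79 at Ser73 with 10 µM ATP; % is scaled to controls: 0 for no effect and ±100 for the full control effect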
How it was run: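 JNK3 came from HepG2 lysates pre-activated with IL-1beta and TNF-alpha and phosphorylated biotinylated GST-cJun (1-79) at 10 uM ATP, pH 7.6, room temperature. Compounds were titrated. AlphaScreen signal used anti-phospho-cJun (Ser73) antibody.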

[6] = target: 3',5'-cyclic-AMP phosphodiesterase 4B (Homo sapiens) (UniProt Q07343); assay: qHTS Assay for Inhibitors of PDE-IV (AID 607; active = well fitted activation curve with a large enough effect in the main read-out, with a control signal flat, not every such curve was filed as active; also: % of control where 0% means no effect); conditions: HEK293 ACTOne CNG channel cells, membrane potential fluorescence; series mostly up to 22.9 µM
Sequence of 3',5'-cyclic-AMP phosphodiesterase 4B (Homo sapiens) (Q07343 whole entry, looked up): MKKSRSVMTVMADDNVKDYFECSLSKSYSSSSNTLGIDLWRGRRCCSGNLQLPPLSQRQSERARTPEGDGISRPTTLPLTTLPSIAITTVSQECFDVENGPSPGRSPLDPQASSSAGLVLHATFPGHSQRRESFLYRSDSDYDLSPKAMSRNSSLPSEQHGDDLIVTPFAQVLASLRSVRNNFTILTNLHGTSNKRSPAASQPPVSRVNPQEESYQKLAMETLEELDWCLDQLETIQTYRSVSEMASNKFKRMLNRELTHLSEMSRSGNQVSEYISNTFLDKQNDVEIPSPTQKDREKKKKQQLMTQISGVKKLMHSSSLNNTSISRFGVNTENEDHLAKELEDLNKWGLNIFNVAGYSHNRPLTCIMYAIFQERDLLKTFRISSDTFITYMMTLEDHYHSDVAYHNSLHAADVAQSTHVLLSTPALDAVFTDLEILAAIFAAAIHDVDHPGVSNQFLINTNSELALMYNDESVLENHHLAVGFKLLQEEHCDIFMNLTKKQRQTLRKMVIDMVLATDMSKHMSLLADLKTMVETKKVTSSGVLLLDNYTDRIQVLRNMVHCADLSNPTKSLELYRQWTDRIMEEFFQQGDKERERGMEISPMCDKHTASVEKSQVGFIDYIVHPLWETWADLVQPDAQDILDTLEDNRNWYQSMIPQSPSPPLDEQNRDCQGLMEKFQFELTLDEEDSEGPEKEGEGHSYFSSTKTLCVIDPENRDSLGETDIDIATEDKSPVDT
How it was run: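 The readout is membrane depolarisation from a cAMP-sensing CNG channel, detected with a potential dye at ex 535/em 590. Cells were HEK293-derived (endogenous PDE-IV) at 1000 cells/well, titrated up to 22.9 uM final.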

[7] = target: Cytochrome P450 2C19 (Homo sapiens) (UniProt P33261); assay: qHTS Assay for Inhibitors and Substrates of Cytochrome P450 2C19 (AID 899; active = well fitted curve in the direction sought with a large enough effect; an effect the other way counts as inactive or inconclusive; also: potency is read from the fitted curve at half-maximal effect; nearly all actives have a fitted effect of over 60% in size); conditions: recombinant CYP2C19, luciferin-H EGE luminescence; series mostly up to 11.4 µM
Sequence of Cytochrome P450 2C19 (Homo sapiens) (P33261 whole entry, looked up): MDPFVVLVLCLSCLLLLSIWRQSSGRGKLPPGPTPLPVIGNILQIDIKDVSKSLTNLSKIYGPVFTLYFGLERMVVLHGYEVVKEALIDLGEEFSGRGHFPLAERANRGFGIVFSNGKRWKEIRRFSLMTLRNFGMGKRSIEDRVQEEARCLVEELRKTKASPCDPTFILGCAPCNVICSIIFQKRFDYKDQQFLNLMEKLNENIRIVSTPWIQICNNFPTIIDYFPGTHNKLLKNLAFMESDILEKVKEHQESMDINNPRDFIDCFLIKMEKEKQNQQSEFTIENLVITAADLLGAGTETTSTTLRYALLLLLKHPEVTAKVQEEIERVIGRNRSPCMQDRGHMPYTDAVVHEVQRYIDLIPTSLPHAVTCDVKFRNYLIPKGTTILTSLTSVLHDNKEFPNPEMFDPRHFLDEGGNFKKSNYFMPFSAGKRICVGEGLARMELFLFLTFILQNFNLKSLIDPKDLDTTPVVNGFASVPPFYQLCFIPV
How it was run: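 Human CYP2C19 (5nM) with Luciferin-H EGE at 10uM (its KM) in 50mM KPO4 was preincubated with compound for 10 min at 37C. NADPH regeneration started a 60 min 37C reaction. Luciferin was read by luminescence, normalized to 57uM ketoconazole.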

[8] = target: Cytochrome P450 3A4 (Homo sapiens) (UniProt P08684); assay: qHTS Assay for Inhibitors and Substrates of Cytochrome P450 3A4 (AID 884; active = well fitted curve in the direction sought with a large enough effect; an effect the other way counts as inactive or inconclusive; also: potency is read from the fitted curve at half-maximal effect; nearly all actives have a fitted effect of over 50% in size); conditions: recombinant CYP3A4, Luciferin-PPXE luminescence; series mostly up to 57.1 µM
Sequence of Cytochrome P450 3A4 (Homo sapiens) (P08684 whole entry, looked up): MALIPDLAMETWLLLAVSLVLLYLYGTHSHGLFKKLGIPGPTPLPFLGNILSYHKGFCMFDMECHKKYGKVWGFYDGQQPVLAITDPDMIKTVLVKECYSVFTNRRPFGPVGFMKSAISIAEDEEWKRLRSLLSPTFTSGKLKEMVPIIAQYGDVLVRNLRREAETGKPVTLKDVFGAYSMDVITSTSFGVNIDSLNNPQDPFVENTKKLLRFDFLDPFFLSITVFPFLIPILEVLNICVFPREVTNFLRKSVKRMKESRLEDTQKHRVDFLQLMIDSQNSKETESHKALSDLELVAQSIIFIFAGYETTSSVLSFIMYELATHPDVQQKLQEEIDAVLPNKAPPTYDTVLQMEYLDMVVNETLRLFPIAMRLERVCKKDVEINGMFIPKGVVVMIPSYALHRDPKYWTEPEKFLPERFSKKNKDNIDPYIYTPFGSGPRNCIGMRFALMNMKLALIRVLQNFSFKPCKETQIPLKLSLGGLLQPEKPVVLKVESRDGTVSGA
How it was run: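 20 nM human CYP3A4 with 25 uM Luciferin-PPXE (at KM) in 200 mM KPO4, preincubated 10 min with compound; NADPH regeneration started a 60 min RT reaction. Luciferin detected by luminescence, normalized to 57 uM ketoconazole as full inhibition.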

[9] = NFAT Signaling Pathway (AID 444); conditions: Jurkat NFAT-bla M1, carbachol, beta-lactamase ratio, 5 h; at 7.69 µM (top of the series) unless noted;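 also: carbachol stimulus at about its EC50 of 1 µM final; % is scaled to controls: 0 for no effect and ±100 for the full control effect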
How it was run: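 Jurkat cells carrying an NFAT-driven β-lactamase reporter and co-transfected muscarinic M1 receptor were treated with compound plus carbachol (1 uM final, an EC50 level) for 5 h at 37 °C. CCF4 loading followed for 1 h at RT; 460/530 nm ratio gave %activity.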

[10] = Stat Signaling Pathway (AID 446); conditions: ME-180 SIE beta-lactamase reporter, IL-6 stimulated, 5 h; at 7.69 µM (top of the series) unless noted;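 also: ME-180 cervical cancer cells given 40 pM IL-6 alongside compound; SIE-controlled beta-lactamase reporter measured as 460/530 nm FRET emission ratio; % is scaled to controls: 0 for no effect and ±100 for the full control effect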
How it was run: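 Screening format detects activators and inhibitors alike: ME-180 SIE-bla cells stimulated at 40 pM IL-6 for 5 hrs with compound, then dual-emission beta-lactamase read at 405 nm excitation.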

[11] = target: Cytochrome P450 2C9 (Homo sapiens) (UniProt P11712); assay: qHTS Assay for Inhibitors and Substrates of Cytochrome P450 2C9 (AID 883; active = well fitted curve in the direction sought with a large enough effect; an effect the other way counts as inactive or inconclusive; also: potency is read from the fitted curve at half-maximal effect; nearly all actives have a fitted effect of over 60% in size); conditions: recombinant CYP2C9, luciferin-H luminescence, 60 min; series mostly up to 11.4 µM
Sequence of Cytochrome P450 2C9 (Homo sapiens) (P11712 whole entry, looked up): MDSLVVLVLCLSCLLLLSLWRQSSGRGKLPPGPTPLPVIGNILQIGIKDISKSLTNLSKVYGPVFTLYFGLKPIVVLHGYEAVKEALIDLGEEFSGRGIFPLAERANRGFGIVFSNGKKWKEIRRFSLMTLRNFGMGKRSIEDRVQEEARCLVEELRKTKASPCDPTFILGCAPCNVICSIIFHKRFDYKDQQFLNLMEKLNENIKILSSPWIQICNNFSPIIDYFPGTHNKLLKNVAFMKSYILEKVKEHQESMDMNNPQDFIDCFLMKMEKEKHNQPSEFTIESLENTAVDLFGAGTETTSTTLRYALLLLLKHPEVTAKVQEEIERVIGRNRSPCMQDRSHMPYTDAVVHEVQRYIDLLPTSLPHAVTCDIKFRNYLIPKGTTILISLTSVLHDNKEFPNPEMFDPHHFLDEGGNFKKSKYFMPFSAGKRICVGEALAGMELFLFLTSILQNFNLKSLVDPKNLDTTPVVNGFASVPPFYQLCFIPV
How it was run: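 Human CYP2C9 (10nM) hydroxylated Luciferin-H (100uM, at its KM) to luciferin in 25mM KPO4. Compound was preincubated 10 min at 37C, then NADPH regeneration started a 60 min reaction at 37C. Luminescence was read after detection reagent, normalized to 57uM sulphaphenazole.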

[12] = target: Cytochrome P450 3A4 (Homo sapiens) (UniProt P08684); assay: qHTS Assay for Activators of Cytochrome P450 3A4 (AID 885; active = well fitted curve in the direction sought with a large enough effect; an effect the other way counts as inactive or inconclusive; also: nearly all actives have a fitted effect of over 65% in size); conditions: recombinant CYP3A4, Luciferin-PPXE luminescence, 60 min; series mostly up to 11.4 µM
How it was run: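 Steps: enzyme/substrate mix dispensed; compound added, 10 min RT; NADPH regeneration solution added, 60 min RT; luciferin detection buffer stops reaction; 20 min later luminescence measured.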

[13] = qHTS Assay for Identification of Small Molecule Agonists for Hypoxia Response Element Signaling Pathway (AID 914; active = well fitted activation curve with a large enough effect in the signal ratio, with a control signal flat, not every such curve was filed as active; the % refers to the signal ratio; also: potency is read from the fitted curve at half-maximal effect); conditions: ME-180 HRE-bla reporter, beta-lactamase ratio, CoCl2, 17 h; activation: hits give high values
How it was run: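 ME-180 cells carrying an HRE-driven beta-lactamase reporter were treated with compounds in a titration series plus an EC50 level of CoCl2 for 17 h at 37 degrees Celsius; CCF4 readout as the 460nm/530nm ratio gave AC50 values.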

Oc1c(Cl)cc(C(c2cc(Cl)c(O)c(Cl)c2)C(c2cc(Cl)c(O)c(Cl)c2)c2cc(Cl)c(O)c(Cl)c2)cc1Cl
inactive: Potency [3] > 46 µM | Potency [4] > 9.22 µM | Potency [5] | Potency [6]
active: Potency [1] 5.75 µM | Potency [2] 0.794 µM | Potency [7] 2.51 µM

CC(C)Cn1cnc2c(SCc3ccc(Cl)cc3Cl)nc(N)nc21
active: Potency [2] 1.26 µM | Potency [8] 3.98 µM | Potency [7] 2 µM
inactive: Potency [1] > 11.4 µM | Potency [3] > 46 µM | Potency [4] > 9.22 µM | Potency [5] | Potency [6]

O=[N+]([O-])c1ccc(S(=O)(=O)Cc2ccccc2)c([N+](=O)[O-])c1
inactive: Potency [1] > 11.4 µM | Potency [4] > 9.22 µM | Potency [5]
active: activity change, negative = inhibition [9] -88.3%

C[C@@H](CCC(=O)O)C(=O)O
inactive: Potency [1] > 11.4 µM | activity change, negative = inhibition [9] 5.4% | activity, negative = inhibition [10] 0.834% | Potency [3] > 46 µM | Potency [4] > 9.22 µM | Potency [5] | Potency [6]

COCCn1c(=O)c(-c2cccc(C#N)c2)nc2cnc(N3CCNCC3)nc21
active: Potency [2] 10 µM | Potency [11] 3.98 µM | Potency [13] 3.16 µM
inactive: Potency [1] > 11.4 µM | Potency [3] > 9.22 µM | Potency [4] > 46 µM | Potency [5] | Potency [6] | Potency [12]

COc1cccc(Nc2ncc3nc(CCc4ccccc4)c(=O)n(C[C@H]4CCCO4)c3n2)c1
inactive: Potency [1] > 11.4 µM | activity change, negative = inhibition [9] -6.15% | activity, negative = inhibition [10] -12.8% | Potency [3] > 9.22 µM | Potency [4] > 46 µM | Potency [5]

N#CCCn1c(=O)c(-c2cccs2)nc2cnc(Oc3cccc(Cl)c3)nc21
inactive: Potency [1] > 11.4 µM | Potency [3] > 9.22 µM | Potency [4] > 46 µM | Potency [5] | Potency [12]
active: Potency [2] 3.16 µM | Potency [13] 1.58 µM

O=C1/C(=C/c2ccccc2)[C@@H](NC2CCCCC2)c2ccccc21
inactive: Potency [1] > 11.4 µM | Potency [4] > 9.22 µM | Potency [5] | Potency [6] | Potency [12]
active: Potency [2] 1 µM | Potency [11] 3.98 µM | Potency [7] 1.26 µM
